Assay results: PubChem BioAssay (Tox21)
Results filed as inconclusive are left out. Calls of active or inactive are those of the source. Unless noted, calls come from the whole dose curve.

Experiments:
[1] = qHTS assay to identify small molecule agonists of the peroxisome proliferator-activated receptor delta (PPARd) signaling pathway - cell viability counter screen (AID 743211; active = well fitted curve in the direction sought with a large enough effect in the repeat runs; an effect the other way counts as inactive or inconclusive; note: % is set by controls: 0 for no effect and ±100 for the full control effect; nearly all actives have a fitted effect of over 55% in size)
Procedure, shortened: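 Viability of GeneBLAzer PPARd UAS-bla HEK293H cells was assessed after 17 h compound incubation at 37C, using CellTiter-Glo reagent added after the reporter read and luminescence recorded 30 min later.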

[2] = molecular target: Peroxisome proliferator-activated receptor delta (Homo sapiens) (UniProt Q03181); assay: qHTS assay to identify small molecule agonists of the peroxisome proliferator-activated receptor delta (PPARd) signaling pathway (AID 743212); note: % is set by controls: 0 for no effect and ±100 for the full control effect
Peroxisome proliferator-activated receptor delta (Homo sapiens), sequence (Q03181 whole entry, looked up): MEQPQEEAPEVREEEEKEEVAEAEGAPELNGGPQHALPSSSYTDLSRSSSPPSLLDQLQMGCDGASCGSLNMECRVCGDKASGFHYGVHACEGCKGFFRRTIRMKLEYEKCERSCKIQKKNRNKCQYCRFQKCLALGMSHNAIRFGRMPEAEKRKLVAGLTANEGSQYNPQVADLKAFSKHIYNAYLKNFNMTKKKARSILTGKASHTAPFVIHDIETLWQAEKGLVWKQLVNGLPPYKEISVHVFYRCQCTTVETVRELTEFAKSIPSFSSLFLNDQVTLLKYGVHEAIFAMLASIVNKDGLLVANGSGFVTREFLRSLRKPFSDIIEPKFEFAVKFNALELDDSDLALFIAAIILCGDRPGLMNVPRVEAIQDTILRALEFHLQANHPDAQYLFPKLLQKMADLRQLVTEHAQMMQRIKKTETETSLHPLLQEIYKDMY
Procedure, shortened: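 Tox21 library screened in GeneBLAzer PPARd UAS-bla HEK293H cells. After compound treatment at 37 C, a FRET-based beta-lactamase substrate was applied for 2 h and fluorescence recorded.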

[3] = qHTS assay to identify small molecule antagonists of the peroxisome proliferator-activated receptor delta (PPARd) signaling pathway - cell viability counter screen (AID 743213; active = well fitted curve in the direction sought with a large enough effect in the repeat runs; an effect the other way counts as inactive or inconclusive; note: % is set by controls: 0 for no effect and ±100 for the full control effect; nearly all actives have a fitted effect of over 50% in size)
Procedure, shortened: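 HEK293H cells with the PPARd UAS-bla reporter, co-treated 17 h at 37 C with compounds and L165041 (300 nM final), were lysed with CellTiter-Glo. Luminescence indicated viable cell content.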

[4] = molecular target: Peroxisome proliferator-activated receptor delta (Homo sapiens) (UniProt Q03181); assay: qHTS assay to identify small molecule antagonists of the peroxisome proliferator-activated receptor delta (PPARd) signaling pathway (AID 743215; active = well fitted inhibition curve with a large enough effect in the signal ratio in the repeat runs, not every such curve was filed as active; the % refers to the signal ratio;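 note: cells stimulated with agonist L165041 at 300 nM final during compound exposure; series mostly up to about 62 µM; % is set by controls: 0 for no effect and ±100 for the full control effect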)
Procedure, shortened: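 Screen format: qHTS, antagonist mode. HEK293H PPARd-bla cells received compound and 300 nM L165041 (final), 17 h, 37 C. Beta-lactamase detected via FRET substrate fluorescence, 2 h, room temperature.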

[5] = qHTS assay to identify small molecule agonists of the farnesoid-X-receptor (FXR) signaling pathway - cell viability counter screen (AID 743218; active = well fitted curve in the direction sought with a large enough effect in the repeat runs; an effect the other way counts as inactive or inconclusive; note: % is set by controls: 0 for no effect and ±100 for the full control effect; nearly all actives have a fitted effect of over 45% in size)
Procedure, shortened: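 Same-well cytotoxicity check on FXR-UAS-bla HEK 293T cells: 5 h attachment, 16 h compound at 37 C, CellTiter-Glo luminescence read at room temperature after 30 min.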

[6] = qHTS assay to identify small molecule antagonists of the farnesoid-X-receptor (FXR) signaling pathway - cell viability counter screen (AID 743221; active = well fitted cell-killing curve with a large enough effect in the repeat runs, not every such curve was filed as active; note: % is set by controls: 0 for no effect and ±100 for the full control effect; nearly all actives have a fitted effect of over 50% in size)
Procedure, shortened: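 Quantitative HTS of the Tox21 10K library run in parallel with the beta-lactamase reporter read. HEK 293T cells carrying a UAS-driven bla reporter got compound and 50 uM CDCA (final) for 16 h; ATP-based luminescence followed.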

[7] = molecular target: Vitamin D3 receptor (Homo sapiens) (UniProt P11473); assay: qHTS assay to identify small molecule agonists of the vitamin D receptor (VDR) signaling pathway (AID 743222); note: % is set by controls: 0 for no effect and ±100 for the full control effect
Vitamin D3 receptor (Homo sapiens), sequence (P11473 whole entry, looked up): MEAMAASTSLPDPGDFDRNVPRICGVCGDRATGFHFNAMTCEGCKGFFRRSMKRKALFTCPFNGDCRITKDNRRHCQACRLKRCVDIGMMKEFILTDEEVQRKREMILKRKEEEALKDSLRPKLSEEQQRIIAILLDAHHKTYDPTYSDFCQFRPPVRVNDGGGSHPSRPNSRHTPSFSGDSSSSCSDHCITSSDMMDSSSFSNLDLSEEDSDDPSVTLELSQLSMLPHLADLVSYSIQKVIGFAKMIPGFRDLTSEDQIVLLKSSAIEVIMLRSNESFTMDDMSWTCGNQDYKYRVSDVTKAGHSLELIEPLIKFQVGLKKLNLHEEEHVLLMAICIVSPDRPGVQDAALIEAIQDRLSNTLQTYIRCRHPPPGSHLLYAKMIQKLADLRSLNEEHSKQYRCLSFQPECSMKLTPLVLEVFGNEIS
Procedure, shortened: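 Using LiveBLAzer B/G FRET detection, agonism was scored in VDR-bla cells exposed overnight (16 h, 37C) to DMSO-dissolved compounds; substrate incubation was 2 h at room temperature.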

[8] = molecular target: Vitamin D3 receptor (Homo sapiens) (UniProt P11473); assay: qHTS assay to identify small molecule antagonists of the vitamin D receptor (VDR) signaling pathway (AID 743223; active = well fitted inhibition curve with a large enough effect in the signal ratio in the repeat runs, not every such curve was filed as active; the % refers to the signal ratio; note: % is set by controls: 0 for no effect and ±100 for the full control effect)
Procedure, shortened: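 Fluorescence from LiveBLAzer B/G FRET substrate, read after 2 h at room temperature, reflects beta-lactamase reporter activity in VDR-bla cells treated 16 h at 37C with compounds and agonist 1alpha,25-dihydroxyvitamin D3 (3 nM final).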

[9] = qHTS assay to identify small molecule agonists of the vitamin D receptor (VDR) signaling pathway - cell viability counter screen (AID 743224; active = well fitted curve in the direction sought with a large enough effect in the repeat runs; an effect the other way counts as inactive or inconclusive; note: series mostly up to about 63 µM; % is set by controls: 0 for no effect and ±100 for the full control effect; nearly all actives have a fitted effect of over 50% in size)
Procedure, shortened: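 Counter screen for cytotoxicity: VDR-bla cells at 2,000 cells/well, 16 h compound exposure, then CellTiter-Glo luminescence after the beta-lactamase measurement.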

[10] = qHTS assay to identify small molecule antagonists of the vitamin D receptor (VDR) signaling pathway - cell viability counter screen (AID 743225; active = well fitted curve in the direction sought with a large enough effect in the repeat runs; an effect the other way counts as inactive or inconclusive; note: % is set by controls: 0 for no effect and ±100 for the full control effect; nearly all actives have a fitted effect of over 50% in size)
Procedure, shortened: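 Cells (VDR-UAS-bla HEK 293T) are plated, rested 4 h at 37C, dosed with compound and 3 nM final 1-alpha,25-dihydroxy vitamin D3, and incubated 16 h. Viability is taken from CellTiter-Glo luminescence in the reporter wells.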

[11] = qHTS assay to identify small molecule agonists of the NFkB signaling pathway - cell viability counter screen (AID 1159515); note: series mostly up to about 61 µM; % is set by controls: 0 for no effect and ±100 for the full control effect; nearly all actives have a fitted effect of over 55% in size
Procedure, shortened: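 Counter screen run alongside the NFkB-bla agonist assay: ME-180 reporter cells exposed to compounds for 5 hr, then lysed with CellTiter-Glo in the same wells. Luminescence, read after 30 min, reflects viable cells.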

[12] = qHTS assay to identify small molecule agonists of the endoplasmic reticulum stress response signaling pathway (AID 1159516; active = well fitted activation curve with a large enough effect in the signal ratio in the repeat runs, not every such curve was filed as active; the % refers to the signal ratio; note: % is set by controls: 0 for no effect and ±100 for the full control effect)
Procedure, shortened: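 For this screen, HeLa cells stably carrying beta-lactamase under the ER stress response element received test compounds, positive controls or DMSO for 5 hr at 37 C; B/G FRET substrate was then added and dual-wavelength emission recorded.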

[13] = qHTS assay to identify small molecule agonists of the endoplasmic reticulum stress response signaling pathway - cell viability counter screen (AID 1159517)
Procedure, shortened: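 In parallel with the ESRE reporter read, cytotoxicity was scored by CellTiter-Glo luminescence (30 min, room temperature) on HeLa ESRE-bla cells dosed for 5 hr.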

[14] = qHTS assay to identify small molecule antagonists of the retinoid-related orphan receptor gamma (ROR-gamma) signaling pathway - cell viability counter screen (AID 1159520; active = well fitted curve in the direction sought with a large enough effect in the repeat runs; an effect the other way counts as inactive or inconclusive)
Procedure, shortened: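 Tet-on ROR gamma CHO cells were given compounds for 2 hr, then doxycycline hyclate at 1 uM final, and incubated 16 hr at 37 C. Viability was measured as ATP content by CellTiter-Glo luminescence.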

[15] = molecular target: Nuclear receptor ROR-gamma (Homo sapiens) (UniProt P51449); assay: qHTS assay to identify small molecule antagonists of the retinoid-related orphan receptor gamma (ROR-gamma) signaling pathway (AID 1159521; active = well fitted curve in the direction sought with a large enough effect in the repeat runs; an effect the other way counts as inactive or inconclusive)
Procedure, shortened: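 RORγ antagonism is scored from reduced reporter luminescence in Tet-on CHO cells. Induction used 1 uM final doxycycline hyclate for 16 h at 37 C, following a 2 h compound exposure.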

[16] = qHTS assay to identify small molecule agonists of the AP-1 signaling pathway - cell viability counter screen (AID 1159525); note: nearly all actives have a fitted effect of over 55% in size
Procedure, shortened: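 Same-well cytotoxicity counter screen of the Tox21 10K library in ME-180 cells. The readout is ATP-dependent luminescence after 5 h compound treatment. Data are normalised to DMSO and tetra n-octyl ammonium bromide controls.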

[17] = qHTS assay to identify small molecule agonists of the AP-1 signaling pathway (AID 1159526); note: % is set by controls: 0 for no effect and ±100 for the full control effect
[18] = molecular target: Retinoic acid receptor RXR-alpha (Homo sapiens) (UniProt P19793); assay: qHTS assay to identify small molecule agonists of the RXR signaling pathway (AID 1159527); note: % is set by controls: 0 for no effect and ±100 for the full control effect; nearly all actives have a fitted effect of over 35% in size
Retinoic acid receptor RXR-alpha (Homo sapiens), sequence (P19793 whole entry, looked up): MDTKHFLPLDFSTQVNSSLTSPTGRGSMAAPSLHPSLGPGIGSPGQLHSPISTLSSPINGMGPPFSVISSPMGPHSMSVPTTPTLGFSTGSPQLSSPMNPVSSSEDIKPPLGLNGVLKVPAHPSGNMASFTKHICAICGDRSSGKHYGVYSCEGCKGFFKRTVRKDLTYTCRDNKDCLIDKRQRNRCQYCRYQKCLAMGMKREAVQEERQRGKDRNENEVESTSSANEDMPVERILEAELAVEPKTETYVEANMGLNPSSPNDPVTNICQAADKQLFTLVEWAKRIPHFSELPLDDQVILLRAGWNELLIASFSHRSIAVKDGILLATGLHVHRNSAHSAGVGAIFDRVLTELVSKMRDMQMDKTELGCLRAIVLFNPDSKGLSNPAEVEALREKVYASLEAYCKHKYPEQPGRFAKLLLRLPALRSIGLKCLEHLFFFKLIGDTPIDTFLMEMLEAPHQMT
Procedure, shortened: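 qHTS of the Tox21 10K library in GeneBLAzer RXR-alpha HEK 293T cells carrying a beta-lactamase reporter […]; 16 hr treatment, 9-cis retinoic acid as agonist control, FRET read-out.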

[19] = molecular target: Bile acid receptor (Homo sapiens) (UniProt Q96RI1); assay: qHTS assay to identify small molecule antagonists of the farnesoid-X-receptor (FXR) signaling pathway (AID 743217; active = well fitted inhibition curve with a large enough effect in the signal ratio in the repeat runs, not every such curve was filed as active; the % refers to the signal ratio; note: % is set by controls: 0 for no effect and ±100 for the full control effect)
Bile acid receptor (Homo sapiens), sequence (Q96RI1 whole entry, looked up): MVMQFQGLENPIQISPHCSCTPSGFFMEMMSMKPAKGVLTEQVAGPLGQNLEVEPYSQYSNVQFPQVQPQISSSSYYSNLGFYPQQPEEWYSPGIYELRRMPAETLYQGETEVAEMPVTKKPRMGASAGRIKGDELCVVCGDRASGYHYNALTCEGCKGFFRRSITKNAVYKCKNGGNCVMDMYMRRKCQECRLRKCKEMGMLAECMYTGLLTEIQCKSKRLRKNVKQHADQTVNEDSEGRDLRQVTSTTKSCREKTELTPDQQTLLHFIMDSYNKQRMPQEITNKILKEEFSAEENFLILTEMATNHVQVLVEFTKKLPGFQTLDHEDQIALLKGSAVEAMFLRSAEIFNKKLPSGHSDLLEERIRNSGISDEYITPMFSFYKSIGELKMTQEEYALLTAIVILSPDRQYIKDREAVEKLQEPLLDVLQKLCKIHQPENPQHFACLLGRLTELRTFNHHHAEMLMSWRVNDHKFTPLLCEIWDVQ
Procedure, shortened: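 Quantitative HTS, beta-lactamase reporter format: FXR-UAS-bla HEK 293T cells co-treated 16 h at 37 °C with compounds and 50 uM final chenodeoxycholic acid, then read by B/G FRET fluorescence.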

[20] = molecular target: Bile acid receptor (Homo sapiens) (UniProt Q96RI1); assay: qHTS assay to identify small molecule agonists of the farnesoid-X-receptor (FXR) signaling pathway (AID 743220; active = well fitted activation curve with a large enough effect in the signal ratio in the repeat runs, not every such curve was filed as active; the % refers to the signal ratio; note: % is set by controls: 0 for no effect and ±100 for the full control effect)
Procedure, shortened: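 FXR-UAS-bla HEK 293T cells carrying a UAS-driven beta-lactamase reporter were plated for 5 h at 37C/5% CO2, then exposed to DMSO-dissolved Tox21 10K compounds for 16 h at 37C. A LiveBLAzer B/G FRET substrate was loaded for 2 h at room temperature before fluorescence reading.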

CCOC(=O)COC(=O)c1ccccc1C(=O)OCC
inactive: outcome [1] | outcome [2] | outcome [3] | outcome [4] | outcome [5] | outcome [6] | outcome [7] | outcome [8] | outcome [9] | outcome [10] | outcome [11] | outcome [12] | outcome [13] | outcome [14] | Potency [15] | outcome [16] | outcome [17] | Potency [18]

Cc1cccc(C)c1NC(=O)CC12CCCN1CCC2
inactive: outcome [1] | outcome [2] | outcome [3] | outcome [4] | outcome [19] | outcome [5] | outcome [20] | outcome [6] | outcome [9] | outcome [11] | outcome [12] | outcome [13] | outcome [14] | Potency [15] | outcome [16] | outcome [17] | Potency [18]

CCOC(=O)C1=NOC(c2ccccc2)(c2ccccc2)C1
inactive: outcome [1] | outcome [2] | outcome [3] | outcome [19] | outcome [20] | outcome [6] | outcome [8] | outcome [9] | outcome [10] | outcome [11] | outcome [12] | outcome [13] | outcome [14] | Potency [15] | outcome [16] | outcome [17] | Potency [18]

CC1=C(C/C=C(\C)CCC[C@H](C)CCC[C@H](C)CCCC(C)C)C(=O)c2ccccc2C1=O
inactive: outcome [1] | outcome [2] | outcome [3] | outcome [4] | outcome [5] | outcome [6] | outcome [9] | outcome [10] | outcome [11] | outcome [12] | outcome [13] | outcome [14] | Potency [15] | outcome [16] | outcome [17] | Potency [18]

CC(C)(C)C(=O)Oc1ccc(S(=O)(=O)Nc2ccccc2C(=O)NCC(=O)O)cc1
inactive: outcome [1] | outcome [2] | outcome [3] | outcome [4] | outcome [19] | outcome [20] | outcome [6] | outcome [8] | outcome [9] | outcome [10] | outcome [11] | outcome [12] | outcome [13] | outcome [14] | Potency [15] | outcome [16] | outcome [17] | Potency [18]

NC(CCC(=O)O)C(=O)O (stereo not drawn)
inactive: outcome [1] | outcome [2] | outcome [3] | outcome [4] | outcome [5] | outcome [6] | outcome [7] | outcome [9] | outcome [10] | outcome [11] | outcome [12] | outcome [13] | outcome [14] | Potency [15] | outcome [16] | outcome [17] | Potency [18]

CCOC(=O)c1cnc2c(cnn2CC)c1NN=C(C)C
inactive: outcome [1] | outcome [2] | outcome [3] | outcome [5] | outcome [6] | outcome [7] | outcome [8] | outcome [9] | outcome [10] | outcome [11] | outcome [12] | outcome [13] | outcome [14] | Potency [15] | outcome [16] | outcome [17] | Potency [18]

CCCCCCCC1CCCC1=O (stereo not drawn)
inactive: outcome [1] | outcome [2] | outcome [3] | outcome [4] | outcome [5] | outcome [6] | outcome [9] | outcome [10] | outcome [11] | outcome [12] | outcome [13] | outcome [14] | Potency [15] | outcome [16] | outcome [17] | Potency [18]

CN1C(C)(C)CC(O)CC1(C)C
inactive: outcome [1] | outcome [2] | outcome [3] | outcome [4] | outcome [19] | outcome [5] | outcome [20] | outcome [6] | outcome [7] | outcome [8] | outcome [9] | outcome [11] | outcome [12] | outcome [13] | outcome [14] | Potency [15] | outcome [16] | outcome [17] | Potency [18]

CC[N+](CC)(CC)CCOc1cccc(OCC[N+](CC)(CC)CC)c1OCC[N+](CC)(CC)CC
inactive: outcome [1] | outcome [2] | outcome [3] | outcome [4] | outcome [5] | outcome [6] | outcome [9] | outcome [10] | outcome [11] | outcome [12] | outcome [13] | outcome [14] | Potency [15] | outcome [16] | outcome [17] | Potency [18]

CCOc1c(N2CCOCC2)cnn(C)c1=O
inactive: outcome [1] | outcome [2] | outcome [3] | outcome [4] | outcome [5] | outcome [6] | outcome [7] | outcome [8] | outcome [9] | outcome [10] | outcome [11] | outcome [12] | outcome [13] | outcome [14] | Potency [15] | outcome [16] | outcome [17] | Potency [18]

NC(N)=NCCN1CCCCCCC1
inactive: activity change, negative = cytotoxicity [1] 8.58% [at 0.55 µM] | activation [2] 3.33% [at 0.55 µM] | viability change, negative = cytotoxic [3] 2.8% [at 0.575 µM] | ratio activity, negative = inhibition [4] 5.69% [at 0.575 µM] | viability change, negative = cytotoxic [5] 2.57% [at 0.55 µM] | activity change, negative = cytotoxicity [6] -1.17% [at 0.55 µM] | activity change, negative = cytotoxicity [9] -13.4% [at 0.55 µM] | activity, negative = cytotoxic [11] -1.12% [at 0.628 µM] | activation [12] 2.69% [at 0.628 µM] | activity change, negative = cytotoxicity [13] -3.02% [at 0.628 µM] | activity, negative = cytotoxicity [14] 6.85% [at 0.349 µM] | activity change, negative = inhibition [15] 36.3% [at 0.35 µM] | viability change, negative = cytotoxic [16] 8.04% [at 0.29 µM] | activation [17] -7.76% [at 0.29 µM] | activation [18] 1.89% [at 0.29 µM]

CCCn1cc[n+](C)c1C
inactive: outcome [1] | outcome [2] | outcome [3] | outcome [4] | outcome [6] | outcome [7] | outcome [9] | outcome [11] | outcome [12] | outcome [13] | outcome [14] | Potency [15] | outcome [16] | outcome [17] | Potency [18]

O=C(O)Cc1csc(-c2ccc(Cl)cc2)n1
inactive: outcome [1] | outcome [2] | outcome [3] | outcome [6] | outcome [7] | outcome [8] | outcome [9] | outcome [10] | outcome [11] | outcome [12] | outcome [13] | outcome [14] | Potency [15] | outcome [16] | outcome [17] | Potency [18]

O=C1c2ccccc2C(=O)c2cc(O)ccc21
inactive: outcome [1] | outcome [2] | outcome [3] | outcome [4] | outcome [5] | outcome [6] | outcome [7] | outcome [8] | outcome [9] | outcome [10] | outcome [11] | outcome [12] | outcome [13] | outcome [14] | Potency [15] | outcome [16] | outcome [17] | Potency [18]
